Test results: PubChem BioAssay (NCATS)
Where “and” joins values, the source holds several entries; their conditions need not be identical. Equal values may be shown once. Records with an inconclusive call do not appear. Calls of active or inactive are those of the source. Calls follow the shape of the dose curve; as a rule, active = well fitted inhibition curve with a large enough effect; inconclusive = small, poorly fitted or top-dose-only effect; inactive = flat fitted curve, though single readings scatter.

Tests used:
[1] = system: CRL-7250; experiment: Cytotoxic Profiling of Annotated Libraries Using Quantitative High-Throughput Screening (AID 1296008); settings: Five cell lines viability, CellTiter-Glo ATP luminescence, 48-72 h; max response: active compounds read low; also: potency is read from the fitted curve at half-maximal effect; as to max response: % is scaled to controls: 0 for no effect and ±100 for the full control effect
Summary of the method: (§1)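 Compounds were pin-transferred onto cells and incubated 48 or 72 hr at 37 degree Celsius, 95% humidity. CellTiter-Glo was added, plates sat 10 min at room temperature, then ATP-coupled luminescence was imaged as the viability read-out.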

[2] = system: HaCat; experiment: as above; settings: Five cell lines viability, CellTiter-Glo ATP luminescence, 48-72 h; max response: active compounds read low
Summary of the method: as §1

[3] = system: KB-3-1; experiment: as above; settings: Five cell lines viability, CellTiter-Glo ATP luminescence, 48-72 h; max response: active compounds read low
Summary of the method: as §1

[4] = system: NIH3T3; experiment: as above; settings: Five cell lines viability, CellTiter-Glo ATP luminescence, 48-72 h; max response: active compounds read low
Summary of the method: as §1

[5] = system: MCC-13; experiment: qHTS assay to identify novel small-molecules to repurpose for Merkel cell carcinoma treatment (AID 1296009); settings: MCC and control cell lines, CellTiter-Glo viability, 72 h; series mostly up to 46 µM
Summary of the method: (§2)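 Viability readout: ATP luminescence (CellTiter-Glo) after 72 hr drug exposure at 37 degree celsius. Dose-response format was 8 points for NPC and 11 points for MIPE; data normalized to in-plate controls.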

[6] = system: MCC-26; experiment: as above; settings: MCC and control cell lines, CellTiter-Glo viability, 72 h; series mostly up to 46 µM
Summary of the method: as §2

[7] = system: W2; experiment: qHTS profiling for inhibitors of Plasmodium falciparum proliferation (AID 504749); also: potency is read from the fitted curve at half-maximal effect; settings: P. falciparum in erythrocytes, SYBR Green DNA, 72 h; series mostly up to 28.7 µM
Summary of the method: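 Quantitative HTS: compounds pinned into medium, infected erythrocytes added (0.3% parasitemia, 2.5% hematocrit), 72 h culture at 37 C under 5% CO2. Saponin/Triton lysis with SYBR Green I, overnight RT, then fluorescence read.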

[8] = system: HACAT; experiment: qHTS assay to identify novel small-molecules to repurpose for Merkel cell carcinoma treatment (AID 1296009); settings: MCC and control cell lines, CellTiter-Glo viability, 72 h; at 44.8 µM (top of the series) unless noted
Summary of the method: as §2

[9] = system: HEK293; experiment: Cytotoxic Profiling of Annotated Libraries Using Quantitative High-Throughput Screening (AID 1296008); settings: Five cell lines viability, CellTiter-Glo ATP luminescence, 48-72 h; max response: active compounds read low; also: potency is read from the fitted curve at half-maximal effect; as to max response: % is scaled to controls: 0 for no effect and ±100 for the full control effect
Summary of the method: as §1

[10] = system: HEK293T; experiment: qHTS assay to identify novel small-molecules to repurpose for Merkel cell carcinoma treatment (AID 1296009); settings: MCC and control cell lines, CellTiter-Glo viability, 72 h; at 44.8 µM (top of the series) unless noted
Summary of the method: as §2
Also: nearly all actives have a fitted effect of over 60% in size.

CCN1CCCC(OC(=O)C(c2ccccc2)c2ccccc2)C1 (centres undefined)
inactive: outcome [1] | max response [2] -8.51% | max response [3] -9.59% | max response [4] 2.04% | Potency [5] | Potency [6]

CCCCNc1ccc(C(=O)OCCOCCOCCOCCOCCOCCOCCOCCOCCOC)cc1
inactive: Potency [7] | max response [1] -14.1% | max response [2] 0.553% | max response [4] -8.1% | Potency [5] | Potency [6]

COc1ccc(-c2cc(C(F)F)nn2-c2ccc(S(N)(=O)=O)cc2)cc1F
inactive: Potency [7] | max response [1] 2.74% | max response [2] -0.189% | max response [3] 15.2% | max response [4] 1.89% | Potency [5] | Potency [6]

CN(CCCN1c2ccccc2CCc2ccccc21)CC(=O)c1ccc(Cl)cc1
inactive: max response [1] -9.87% | max response [2] -17.1% | max response [3] 3.26% | max response [4] 3.31% | Potency [5] | Potency [6]
active: Potency [7] 3.38 µM

O=C(CN1CCN(Cc2ccc3c(c2)OCO3)CC1)N1c2ccccc2Sc2ccccc21
active: Potency [7] 6.01 µM
inactive: max response [1] -6.96% | outcome [2] | outcome [4] | outcome [8] | Potency [5]

O=C(CCCN1CC=C(n2c(=O)[nH]c3ccccc32)CC1)c1ccc(F)cc1
inactive: max response [1] -30.7% | max response [2] -9.03% and -18.9% | max response [3] 3.95% and 1.87% | max response [4] -10.6% | Potency [6]

NC(=O)C1(N2CCCCC2)CCN(CCCC(=O)c2ccc(F)cc2)CC1
inactive: max response [9] -19.7% | outcome [2] | max response [3] 5.68% | max response [4] -2.39% | outcome [8] | Potency [5] | Potency [6]

CCOc1ccccc1OCCN[C@H](C)Cc1ccc(OC)c(S(N)(=O)=O)c1
inactive: max response [9] -5.03% | outcome [2] | max response [3] 4.78% | max response [4] 2.8% | outcome [8] | Potency [5] | Potency [6]

C[N+]1(CC2COC(c3ccccc3)(C3CCCCC3)O2)CCCCC1 (centres undefined)
inactive: max response [1] -1.29% | max response [2] 3.15% | max response [3] -6.02% | max response [4] -8.34% | Potency [5] | Potency [6]
active: Potency [7] 5.36 µM

CN1CCN(C2=Nc3cc(F)ccc3Cc3ccccc32)CC1
active: Potency [7] 7.57 µM
inactive: max response [1] -25% | max response [2] -42.8% | max response [4] -19.6% | Potency [5] | Potency [6]

CN(Cc1ccc(C(C)(C)C)cc1)Cc1cccc2ccccc12
inactive: max response [3] -4.26% and -7.03% | max response [4] -14% | Potency [5] | Potency [6]
active: Potency [7] 9.53 µM

Nc1ccc(S(=O)(=O)Nc2cnc3ccccc3n2)cc1
inactive: Potency [7] | max response [9] 1.95% | max response [2] -4.06% | max response [3] -10.8% | outcome [4] | Potency [5] | Potency [6]

Oc1ccccc1C=NCc1ccccc1
inactive: Potency [7] | max response [9] -3.05% | max response [2] -1.46% | max response [3] -4.65% | outcome [4] | Potency [5]

CCc1nn(CCCN2CCN(c3cccc(Cl)c3)CC2)c(=O)n1CCOc1ccccc1
inactive: max response [3] 3.08% and -5.51% | Potency [5] | Potency [6]

CC(C)[C@@H]1CC[C@@H](C)CC1=O
inactive: max response [9] -11.3% | outcome [2] | max response [4] 4.81% | outcome [8] | Potency [5] | Potency [6]

Oc1ccc(Cl)cc1Cc1cc(Cl)ccc1O
inactive: Potency [6]
active: Potency [9] 21.1 µM

CNCCCCOc1ccccc1Cc1ccccc1
inactive: max response [2] -10% | max response [3] 9.62% | Potency [5] | Potency [6]
active: Potency [7] 1.35 µM | Potency [9] 15 µM

CC(=O)Nc1ccc(OC(=O)c2ccccc2OC(C)=O)cc1
inactive: Potency [7] | outcome [9] | outcome [2] | outcome [4] | outcome [8] | outcome [10] | Potency [5] | Potency [6]

CCOC(=O)[C@@](C)(N)Cc1ccc(O)c(O)c1
inactive: outcome [2] | max response [3] -9.02% | outcome [8] | Potency [5]
active: Potency [9] 18.8 µM

NC(N)=NCc1cccc(I)c1
inactive: Potency [7] | max response [3] 1.64% and -6.45%

COc1ccc(/C=N/NC(=O)c2ccncc2)cc1OC
inactive: Potency [7] | max response [9] -3.6% | outcome [2] | max response [4] -0.709% | outcome [8] | Potency [5] | Potency [6]

O=C(O)C1(C(=O)O)CCC1.[NH2-].[NH2-].[Pt+2]
inactive: max response [9] 1.14% | max response [2] 1.48% | max response [3] 13% | max response [4] -2.25% | Potency [5] | Potency [6]

Nc1nc(N)c(-c2ccccc2)s1
inactive: Potency [7] | max response [9] -1.75% | max response [2] -10.8% | max response [3] -0.967% | max response [4] 2.51% | Potency [5] | Potency [6]

CN(C)CCOC(c1ccc(Cl)cc1)c1ccccn1 (centres undefined)
inactive: max response [9] -23.8% | max response [3] 10.7% | Potency [5] | Potency [6]
active: Potency [7] 1.07 µM

CC(=O)NO
inactive: Potency [7] | max response [9] 1.75% | max response [2] -61% | max response [3] 15.6% | max response [4] 2.47% | Potency [5] | Potency [6]

O[C@@H](c1cc(C(F)(F)F)nc2c(C(F)(F)F)cccc12)[C@H]1CCCCN1
active: Potency [9] 9.44 µM | Potency [3] 25.9 µM

Oc1c(Cl)cc(Cl)c(Cl)c1Cc1c(O)c(Cl)cc(Cl)c1Cl
inactive: Potency [6]
active: Potency [9] 8.41 µM

C=C[C@H]1CN2CC[C@H]1C[C@H]2[C@H](O)c1ccnc2ccc(OC)cc12
inactive: max response [2] -3.94% | max response [4] -2.33% | Potency [5] | Potency [6]

CCCCCCCCCCCCOCCOCCOCCOCCOCCOCCOCCOCCOCCO
inactive: max response [2] 0.283% | max response [4] -5.79% | Potency [5] | Potency [6]
active: Potency [9] 7.5 µM

O=C1c2cccc3c2[C@H](CCC3)CN1[C@@H]1CN2CCC1CC2
inactive: max response [2] -46% | max response [3] -11.9% | Potency [5]
active: Potency [9] 21.1 µM

CCO[C@@H]1O[C@H](C(COCc2ccccc2)OCc2ccccc2)[C@H](OCc2ccccc2)[C@H]1O (some centres undefined)
active: Potency [9] 16.8 µM
inactive: Potency [5]

CCOC(=O)[C@H](CCc1ccccc1)N[C@@H](C)C(=O)N1[C@H](C(=O)O)C[C@H]2CCCC[C@@H]21
inactive: Potency [7]

Cc1cc2c(OCC(CNC(C)(C)C)OC(=O)c3ccccc3)cccc2[nH]1 (centres undefined)
active: Potency [7] 2.13 µM
inactive: outcome [9] | max response [2] 1.54% | max response [3] -8.32% | max response [4] 2.07% | outcome [10] | Potency [5] | Potency [6]
